Results filed as inconclusive are left out. The source made the active and inactive calls. The calls were made as follows: active = hit-call score of the fitted dose curve at least 0.9, where 1 is the maximum; inconclusive = response in the unintended direction; inactive = score below 0.9.

Chain of Glyceraldehyde-3-phosphate dehydrogenase (Homo sapiens) (P04406 whole entry, looked up): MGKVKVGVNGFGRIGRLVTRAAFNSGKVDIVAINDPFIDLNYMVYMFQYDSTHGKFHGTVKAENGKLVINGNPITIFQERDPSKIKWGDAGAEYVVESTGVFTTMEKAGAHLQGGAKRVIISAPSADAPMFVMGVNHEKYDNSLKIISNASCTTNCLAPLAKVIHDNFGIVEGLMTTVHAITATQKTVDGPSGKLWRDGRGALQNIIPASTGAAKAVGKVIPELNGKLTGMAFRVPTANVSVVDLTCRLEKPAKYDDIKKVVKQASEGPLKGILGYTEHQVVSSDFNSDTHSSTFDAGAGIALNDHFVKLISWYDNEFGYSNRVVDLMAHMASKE

Read-out in the test: Glyceraldehyde-3-phosphate dehydrogenase (Homo sapiens) (UniProt P04406)
Kind of test: CLD_GAPDH_24hr: CellzDirect (CLD) Gene Expression Assay for Baseline Control (Glyceraldehyde 3-phosphate dehydrogenase) at 24 hours (AID 2283692). On the procedure:
CLD_24hr is a cell-based, multiplexed-readout assay that uses hepatocyte, a human liver primary cell, with measurements taken at 24 hours after chemical dosing in a 96-well plate.CLD_GAPDH_24hr is one of 16 assay component(s) measured or calculated from the CLD_24hr assay. It is designed to make measurements of mRNA induction, a form of inducible reporter, as detected with chemiluminescence signals by Quantitative Nuclease Protection Assay (qNPA) technology.Data from the assay component CLD_GAPDH_24hr was analyzed at the endpoint, CLD_GAPDH_24hr, in the positive analysis fitting direction relative to DMSO as the negative control and baseline of activity. Using a type of inducible reporter, gain-of-signal activity can be used to understand changes in the reporter gene as they relate to the gene GAPDH. Furthermore, this assay endpoint can be referred to as a secondary readout, because this assay has produced multiple assay endpoints where this one serves a background control function. To generalize the intended target to other relatable targets, this assay endpoint is annotated to the background measurement intended target family, where subfamily is baseline control.
Human hepatocyte cultures were treated daily for two consecutive days with fresh dosing solutions containing appropriate concentrations of the 320 ToxCast chemicals (chemical identities were blinded to CellzDirect and other ToxCast collaborators), vehicle control (0.2% DMSO), and positive control inducers as summarized in Table 1. Due to the large number of treatment groups and chemicals examined, the ToxCast chemicals were divided into two groups (spanning two independent cultures of hepatocytes from separate donor preparations (Hu778: ToxCast plates 1 and 2; Hu776: ToxCast plates 3 and 4). Each preparation of human hepatocyte cultures was treated with respective vehicle control, medium only control, set of six positive controls/reference chemicals for the five hepatic receptor pathways, and a subset of eight of the ToxCast chemicals (indoxacarb, pyrithiobac-sodium, norflurazon, cyhalofop-butyl, methomyl, thiram, acetochlor, and propiconazole). These replicate data, coupled with internal replicates designed within the blinded ToxCast chemical library, provided additional data to evaluate interindividual differences between hepatocyte preparations and their potential impact on chemical profiles.Cell morphology and integrity were evaluated using phase-contrast microscopy as an indicator of hepatocyte cell health (Tyson & Green, 1987). Cultures for each treatment group (i.e., media, vehicle [0.2% DMSO], positive control inducers [multiple concentrations], and the ToxCast chemicals [multiple concentrations]) were observed and cell morphology was assessed relative to vehicle control cultures at each harvest time point (0, 6, 24, or 48 h). […] Images were evaluated at the conclusion of the study to assess changes in cell integrity and account for the effects of chemical exposure on uncharacteristic changes in concentration-dependent gene expression profiles. The results from these determinations of apparent cytotoxicity were annotated (yes/no) alongside the corresponding qNPA data for reference.At the conclusion of each treatment period, hepatocyte cultures (96-well) were washed with 1 volume of HBSS, lysed by addition of 25 ul ArrayPlate lysis buffer (HTG, Tucson, AZ), and 70 ul/well of Denaturation Oil, denatured by incubation at 95C for 10 min, and frozen at approximately -70C until analysis by nuclease protection assay (qNPA) (Roberts et al., 2007). For qNPA analysis, cell lysates were thawed at 50C for approximately 30 min, qNPA probes were added, and samples were incubated at 95C for 10 min to begin the detection process by denaturing the target RNA, dissociating the duplexes and secondary structure hybridization. At the conclusion of the hybridization period, S1 nuclease reagent was added to each sample to digest all nonprotected nucleotides at 50C for 60-90 min. […]
On to `O=C(O)c1c(Cl)ccc2cc(Cl)cnc12`, for which the call was inactive.
For `Nc1cnn(-c2ccccc2)c(=O)c1Cl`, the outcome was inactive.
As to `O=C1C2CC=CCC2C(=O)N1SC(Cl)(Cl)Cl` (stereo not drawn), the molecule was classed as inactive.
The entry for `CCCN(CC)CC1COC2(CCC(C(C)(C)C)CC2)O1` (stereo not drawn) is “inactive”; for `CC1(C)CON(Cc2ccccc2Cl)C1=O` it is “inactive”; for `C=C(C)CN(CC)c1c([N+](=O)[O-])cc(C(F)(F)F)cc1[N+](=O)[O-]` it is “inactive”.
The entry for `CC(C)Nc1nc(Cl)nc(NC(C)C)n1` is “inactive”; for `CCOc1nc(F)cc2nc(S(=O)(=O)Nc3c(Cl)cccc3Cl)nn12` it is “inactive”.
The entry for `CCCC(=NOCC)C1=C(O)CC(CC(C)SCC)CC1=O` (stereo not drawn) is “inactive”; for `N#Cc1c(Cl)cccc1Cl` it is “inactive”; for `Cc1ccc(N=CN(C)C=Nc2ccc(C)cc2C)c(C)c1` it is “inactive”.
As to `O=P(O)(O)CCCl`, the outcome was inactive.
The entry for `CCOc1nc(C(Cl)(Cl)Cl)ns1` is “inactive”.
The entry for `CS(=O)(=O)c1cc(C(F)(F)F)ccc1C(=O)c1cnoc1C1CC1` is “inactive”.
Take `CC(C)C1(C)N=C(c2ncccc2C(=O)O)NC1=O` (stereo not drawn): the result was inactive.
In the case of `COP(=S)(OC)Oc1ccc([N+](=O)[O-])c(C)c1`, the molecule was classed as inactive.
The entry for `Cc1cnc(C2=NC(C)(C(C)C)C(=O)N2)c(C(=O)O)c1` (stereo not drawn) is “inactive”; for `COc1ccc(-c2ccccc2)cc1NNC(=O)OC(C)C` it is “inactive”.
The entry for `C=CCOC(=O)C(C)(C)OC(=O)c1cc(-n2c(=O)cc(C(F)(F)F)n(C)c2=O)ccc1Cl` is “inactive”; for `CO/N=C(/C1=NOCCO1)c1ccccc1Oc1ncnc(Oc2ccccc2Cl)c1F` it is “inactive”.
The entry for `N#CN=C1SCCN1Cc1ccc(Cl)nc1` is “inactive”; for `Nc1c(Cl)c(F)nc(OCC(=O)O)c1Cl` it is “inactive”; for `CC(C)N1C(=O)c2ccccc2NS1(=O)=O` it is “inactive”.
For `CCOP(=O)(OCC)Oc1nc(Cl)c(Cl)cc1Cl`, the outcome was inactive.
The entry for `O=c1n(Cl)c(=O)n(Cl)c(=O)n1Cl` is “inactive”.
The entry for `Cn1c(-c2ccccc2)cc(-c2ccccc2)[n+]1C` is “inactive”.
The entry for `COCC(=O)N(c1c(C)cccc1C)C(C)C(=O)OC` (stereo not drawn) is “inactive”.
As to `Clc1nc(Cl)nc(Nc2ccccc2Cl)n1`, the call was inactive.
The entry for `CNC(=O)Oc1cccc2ccccc12` is “inactive”; for `CN=C=S` it is “inactive”.
The entry for `CCNC(=O)NC(=O)C(C#N)=NOC` is “inactive”.
The entry for `CC(C)=CC1C(C(=O)OCc2coc(Cc3ccccc3)c2)C1(C)C` (stereo not drawn) is “inactive”; for `CS(=O)(=O)c1ccc(C(=O)C2C(=O)CCCC2=O)c([N+](=O)[O-])c1` it is “inactive”.
